From PubChem BioAssay AID1739 (National Center for Advancing Translational Sciences (NCATS), 2009)
Results filed as inconclusive are left out. Values without a mark were called inactive. Calls of active or inactive are those of the source. Calls come from the whole dose curve; as a rule, active = well fitted inhibition curve with a large enough effect; inconclusive = small, poorly fitted or top-dose-only effect; inactive = flat fitted curve, though single readings scatter.

Assay: Counterscreen Assay for Enhancers of SMN2 Splice Variant Expression: Modulation of SMN1 Expression
Conditions: HEK293 SMN1-luciferase reporter, luminescence, 30-36 h; series mostly up to 22.8 µM; activity change, negative = inhibition: at the top concentration
Description: NIH Chemical Genomics Center [NCGC] NIH Molecular Libraries Probe Production centers Network [MLPCN] MLPCN Grant: R03 MH084179-01 Assay Submitter (PI): Elliot Androphy NCGC Assay Overview: Spinal muscular atrophy (SMA) is caused by insufficient levels of the survival motor neuron protein SMN. The SMN locus on chromosome 5q13 contains two inverted copies of SMN called SMN1 and SMN2 which are 99% identical at the amino acid level. SMN1 is a fully functional protein and SMN2 skips exon 7 90% of the time. Skipping of exon 7 produces non-functional protein product. 10% of the SMN2 protein includes exon 7 and is fully functional. In the SMA disease state, mutations in the SMN1 locus are the cause of the disease state. Because only 10% of SMN2 is of the fully functional form, it is not sufficient to overcome the deficiency produced by the loss of the SMN1 product. A therapy that either increase the amount of SMN2 product made or to increase the inclusion of exon 7 has been proposed for the treatment of SMA. We have designed an assay to identify small molecules that can increase the amount of functional SMN2 product by appending a luciferase reporter gene after the native SMN2 gene, such that inclusion of exon 7 in the expressed product places the luciferase sequence in frame, thus generating functional luciferase enzyme. As a counterscreen for nonspecific modulators of expression, we have run compounds through a similar assay that measures expression of an SMN1-luciferase chimera.
NCGC Assay Protocol Summary: This screen utilizes a luciferase reporter gene assay, combining the promoter with the major portion of the native SMN1 cDNA (exons 1 -7, intron 8 , exon 8 fused to luciferase) stably expressed in HEK293 cells. Compounds that increase luciferase signal presumably enhance expression of the functional SMN1 splice variant. Passaging media contained DMEM w/ glutamax (+phenol red) 10% FCS, 1x pen/strep, 200 ug/ml hygro, 1x sodium pyruvate. Assay media contained DMEM w/ glutamax (-phenol red) 10% FCS, 1x pen strep, 1x pyruvate Sequence, Parameter, Value, Description (1) Cells, 5 uL, 2000 cells/well, 1536 TC treated White solid bottom plate (2) Time, 10-12 hours, 37C 5% CO2 (3) Compound, 23 nl, MLSMR Library (4) Control Compound, 23 nL, Sodium butyrate st 4.5mM (final) conc (5) Time, 30-36 hours, 37C 5% CO2 (6) Reagent, 3 ul, One Glo (TM) from Promega (7) Time, 5-15 minutes, Room temp (8) Detector, Viewlux: luminescent read, 60 second integration, high speed 2x binning Keywords: Spinal muscular atrophy, SMA, SMN2, high throughput screening, MLSMR, MLPCN, NIH Roadmap, qHTS and NCGC

Row | Structure (SMILES) | activity change, negative = inhibition | Potency
1 | O=C1CCC(C(=O)Nc2cccc3ccccc23)N1 (stereo not drawn) | -6.36% [at 46.1 µM] | 
2 | Cn1c(C(=O)NCc2cccs2)cc2oc3ccccc3c21 |  | 3.16 µM (active)
3 | FC(F)(F)c1cccc(-c2nnc(-c3ccccc3)c(N3CCOCC3)n2)c1 | -12.7% | 
4 | FC(F)(F)c1nnc(-c2ccccc2)nc1Oc1ccccc1 | -5.97% | 
5 | c1ccc(-c2nnc(-c3ccccc3)c(-c3c[nH]c4ccccc34)n2)cc1 | -2.82% | 
6 | Cc1[nH]c2ccccc2c1-c1nc(-c2ccc(Cl)cc2)nnc1-c1ccccc1 | -7.98% | 
7 | O=C(O)c1cccc(COc2ccc(CO)cc2Cl)c1 |  | 3.16 µM (active)
8 | NC(=O)N1c2ccccc2C=Cc2ccccc21 | -14% [at 46.1 µM] | 
9 | CCCc1sc(N2CCCC(C(N)=O)C2)nc1-c1ccccc1 (stereo not drawn) | -5.38% | 
10 | COc1cccc(NC(=O)CSc2nc3ccccc3nc2N2CCOCC2)c1 |  | 5.01 µM (active)
11 | O=C(Nc1nc(-c2ccc3ccccc3c2)cs1)C1CCN(S(=O)(=O)c2cccs2)CC1 | -32.5% | 
12 | Brc1nc2ncnc(NCc3ccco3)c2[nH]1 | -15.6% [at 46.1 µM] | 
13 | CC(/C=C/C(=O)NO)=C\[C@@H](C)C(=O)c1ccc(N(C)C)cc1 |  | 7.94 µM (active)
14 | CCCCOC(C)n1cc(F)c(=O)[nH]c1=O (stereo not drawn) | 10.5% | 
15 | OCCCNc1nc(-c2ccc(Cl)cc2)nnc1-c1ccc(Br)cc1 | 1.41% | 
16 | O=C(NCCCNCCCNC(=O)c1ccccn1)c1ccccn1 | 24.4% [at 46.1 µM] | 
17 | FC(F)C(F)(F)C1=CC(c2cccs2)=NCCN1 | -7.36% [at 46.1 µM] | 
18 | Clc1ccc(-c2nnc(-c3ccccc3)nc2N2CCSCC2)cc1 | 5.88% | 
19 | CCCSc1nnc(Sc2nnnn2-c2ccccc2)s1 |  | 7.08 µM (active)
20 | CN(C)CCCN(C(=O)c1cccs1)c1nc(-c2ccccc2)cs1 | -16% | 
21 | Nn1c(SCC(=O)NCCC2=CCCCC2)nnc1C1CCCCC1 | 4.9% [at 46.1 µM] | 
22 | COCCCN1C(=O)C(=O)/C(=C(/O)c2ccc3c(c2)CC(C)O3)C1c1cccnc1 (stereo not drawn) | -6.27% [at 46.1 µM] | 
23 | Clc1nc(NCc2ccco2)c2[nH]cnc2n1 | -19.7% [at 46.1 µM] | 
